This excerpt belongs to a sample that is enriched for hits.
Shiga inhibitor: A qHTS for Small Molecule Inhibitors of Shiga Toxin; Vero cells, Shiga toxin protein synthesis inhibition reporter; inhibition, % at 38.7 µM; actives 9.2% (n = 290,000); in the data active means inhibition mostly above about 28%, no sharp cut-off; inactive means mostly below about 43%
CHX counter: Cycloheximide Counterscreen for Small Molecule Inhibitors of Shiga Toxin | max response, % | cell reporter, cycloheximide protein synthesis inhibition counterscreen | AID 2314, 2010 | actives 12% (n = 300,000); in the data active means max response mostly above about 13%, no sharp cut-off; inactive means mostly below about 14%; further: read at 38.3 µM for the half of the compounds with a filed dose
LmPK inh: qHTS Assay for Inhibitors of Leishmania Mexicana Pyruvate Kinase (LmPK); Q27686; purified LmPK, Kinase-Glo ATP luminescence, 1 h; Potency, µM (titrated, usually from 57.5 µM), usual class: inhibitors; actives 0.37% (n = 290,000); AID 1721, 2009; active means well fitted curve in the direction sought with a large enough effect; inconclusive means small, poorly fitted or top-dose-only effect, or another doubt; inactive means no such curve, though single readings can be large; an effect the other way counts as inactive or inconclusive
Target sequence (Q27686 whole entry, looked up): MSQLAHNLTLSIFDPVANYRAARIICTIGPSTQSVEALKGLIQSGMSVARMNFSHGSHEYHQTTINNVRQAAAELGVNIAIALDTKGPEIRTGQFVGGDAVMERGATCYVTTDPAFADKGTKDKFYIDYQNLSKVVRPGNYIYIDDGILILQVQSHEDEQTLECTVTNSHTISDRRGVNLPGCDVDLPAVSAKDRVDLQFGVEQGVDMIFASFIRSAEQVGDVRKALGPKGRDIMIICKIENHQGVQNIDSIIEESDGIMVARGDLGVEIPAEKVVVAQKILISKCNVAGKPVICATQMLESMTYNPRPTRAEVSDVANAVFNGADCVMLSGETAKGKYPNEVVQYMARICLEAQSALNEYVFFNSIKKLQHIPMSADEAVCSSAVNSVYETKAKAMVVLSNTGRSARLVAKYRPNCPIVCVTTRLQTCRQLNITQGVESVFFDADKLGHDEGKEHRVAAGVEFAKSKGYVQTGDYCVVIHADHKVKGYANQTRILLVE
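In 50 mM imidazole pH 7.2 with 7 mM MgCl2, LmPK (0.1 nM) turned over PEP (0.5 mM) and ADP (0.1 mM) for 1 h at room temperature. Luciferase read-out of ATP.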
SARS PLpro yeast: qHTS of Yeast-based Assay for SARS-CoV PLP; S. cerevisiae expressing SARS-CoV PLpro, growth rescue; Potency, µM (series often up to 32.9 µM), actives largely listed as activators; actives 0.19% (n = 330,000); AID 485353, 2010; further: nearly all actives have a fitted effect of over 55% in size
TbPYK inhibitor: qHTS of Trypanosoma Brucei Inhibitors. TbPYK enzyme, Kinase-Glo Plus ATP luminescence, 45 min. Potency, µM (top dose mostly 76.8 µM), actives largely listed as inhibitors. pyruvate kinase (Trypanosoma brucei), Q57TT1. actives 0.12% (n = 410,000); active means well fitted curve in the direction sought with a large enough effect; inconclusive means small, poorly fitted or top-dose-only effect, or another doubt; inactive means no such curve, though single readings can be large; an effect the other way counts as inactive or inconclusive; further: nearly all actives have a fitted effect of over 50% in size
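TbPYK + substrate in 50 mM TEA pH 7.2, 100 mM KCl, 10 mM MgCl2, 0.05% BSA, 0.01% Tween-20; cpd pinned; ADP 130 uM final; 45 min RT; Kinase-Glo Plus 10 min; luminescence endpoint.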
NS1 inh: qHTS Assay for Inhibitors of Influenza NS1 Protein Function; Potency, µM (top dose mostly 46.1 µM); actives 0.4% (n = 270,000); further: actives are rising curves; nearly all actives have a fitted effect of over 50% in size
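Growth recovery, yeast-based: influenza A NS1 expressed in S. cerevisiae causes slow growth, and suppressors are detected by OD600. The parent strain without NS1 is used as positive control.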
A number is an active result; - = inactive; ? = inconclusive; . = no result shown; [ ] = remark or other dose. Unless noted, the call rests on the fitted dose curve.

SMILES | Shiga inhibitor | CHX counter | LmPK inh | SARS PLpro yeast | TbPYK inhibitor | NS1 inh
C[C@H](NC(=O)[C@@H](N)Cc1ccc(O)cc1)C(=O)NCC(=O)N[C@H]1CSSC[C@@H](C(=O)O)NC(=O)[C@H](CO)NC(=O)[C@H]([C@@H](C)O)NC(=O)[C@H](Cc2ccccc2)NC(=O)[C@H]([C@@H](C)O)NC(=O)[C@H](CCCCN)NC(=O)[C@@H](Cc2c[nH]c3ccccc23)NC(=O)[C@H](Cc2ccccc2)NC(=O)[C@H](Cc2ccccc2)NC(=O)[C@H](CC(N)=O)NC(=O)[C@H](CCCCN)NC1=O | - | - | . | . | . | .
Cc1cccc(Cn2c(SCc3ccc(C(=O)NCCc4ccccc4)cc3)nc3ccncc32)c1 | . | . | . | . | - | .
Cc1ccc(NC(=O)CCN2C(=O)C3CCCCC3C2=O)c(O)c1 (configuration not stated) | . | . | . | - | - | .
Cn1c(CN2CCCC2)nc2cc(NC(=O)Nc3ccccc3)ccc21 | - | 18 | - | - | - | -
Cc1ccc(/C=C(\NC(=O)c2ccccc2)C(=O)NCCc2ccccn2)o1 | - | 11.1 | - | - | - | -
CCOC(=O)/C(C#N)=C/c1cc(C)n(-c2ccccc2)c1C | 111 | 50 | - | - | - | -
CC(C)CC(=O)N=Nc1c(O)[nH]c2ccccc12 | 106 | 26 | -[11.5 µM] | - | - | .
O=C(O)c1ccc(NC(=O)c2cccc(NC(=O)c3cccs3)c2)cc1 | - | - | - | - | - | -
S=c1[nH]nc(-c2ccc(Br)cc2)n1Cc1ccco1 | - | - | 22.4µM | - | 5.62µM | -
O=C(Nc1cccc2ccccc12)c1ccccc1Cl | - | - | - | - | - | -
COc1c(O)ccc2c1CN1CCc3cc4c(cc3[C@@H]1C2)OCO4 | . | . | . | . | . | -
Cc1ccc(-c2ccccc2)n1-c1cccc(C(=O)O)c1 | 163 | 66 | - | - | - | -
O=[N+]([O-])c1ccc(-c2cc(-c3ccc(Cl)cc3)n[nH]2)cc1 | 39.5 | - | - | - | ? | -
CC(SCc1ccccc1)C(=O)N/N=C/c1ccc2c(c1)OCO2 (configuration not stated) | - | - | - | - | - | -
Cc1ncoc1C(=O)N1CCc2c([nH]c3ccccc23)C1c1ccccc1F (configuration not stated) | - | - | - | - | - | -
c1ccc(-c2ccc(CNC3CC3)cc2)cc1 | - | 23 | - | - | - | -
O=C(O)C(CCc1ccccc1)N1CCOCC1 (configuration not stated) | . | . | . | . | - | .
O=C(C1=C(O)C(=O)N(c2ncccn2)C1c1cccc(Cl)c1)c1ccco1 (configuration not stated) | - | - | - | . | - | -
O=C(COc1ccc(Cl)cc1Cl)Nc1ccccn1 | - | - | 5.01µM | - | ? | -
CCOc1ccc(N(CC(=O)Nc2ccc(Cl)cc2)S(C)(=O)=O)cc1 | . | . | . | . | - | .
C/C(Cn1ncc(N2CCOCC2)c(Cl)c1=O)=N\O | - | - | - | - | - | -
Cn1c2ccccc2c2cc(C(=O)N3CCOCC3)sc21 | - | 21 | - | - | - | -
CCOc1ccc(NC(=O)c2ccccc2SC)cc1 | 59 | 50 | - | - | - | -
CC(C)c1nnc(NC(=O)c2cc3ccccc3o2)s1 | 110.5 | 32.9 | - | - | - | -
OCCCCNCc1ccc(OCc2ccccc2)cc1 | - | 13.6 | - | - | - | -
SMILES | Shiga inhibitor | CHX counter | LmPK inh | SARS PLpro yeast | TbPYK inhibitor | NS1 inh
O=C(NCc1ccccc1)c1cc2ccccc2o1 | - | 22.5 | - | - | - | -
O=C(O)C(c1ccccc1)C1(O)CCC1 (configuration not stated) | . | . | . | . | - | .
Cc1ccc2nc(-c3cccc(N)c3)[nH]c2c1 | 33 | 17 | 16µM | - | - | -
CCC1CCCCN1C(=O)/C=C/c1ccc2c(c1)OCO2 (configuration not stated) | - | 9.8 | - | - | - | -
Cc1ccc(C)c(-c2nn(CC(=O)Nc3cc(F)ccc3F)c(=O)c3c2CCCC3)c1 | . | . | . | . | - | .
O=C(CCCc1nc(-c2ccccc2)no1)N1CCOCC1 | - | 18 | - | - | - | -
Cc1ccc(NP(=O)(c2ccccc2)c2nc3ccccc3s2)cc1 (configuration not stated) | 62 | 31 | - | - | - | .
Cc1cc(C(=O)Nc2cccc([N+](=O)[O-])c2C)cs1 | - | 26 | - | - | - | -
C[C@@H]1COC(=O)[C@@H](Cc2ccc(F)cc2)CC/C=C\C[C@@H](CC(=O)NCCO)C(=O)N1 | . | . | . | - | - | .
CCc1ccccc1Nc1nc(N)nc(CSCC(=O)c2cc(C)n(C)c2C)n1 | - | - | - | - | - | -
COc1ccc(-n2nnc3c(SCC(=O)NCc4ccco4)ncnc32)cc1 | - | 19 | - | - | - | -
COC(=O)c1cccc(NC(=O)Nc2ccc(Cl)cc2Cl)c1 | - | - | - | - | - | -
COc1cc(OC)c2c(=O)cc(-c3ccccc3)oc2c1 | 109.5 | 38.4 | - | - | - | -
COc1ccc(OC)c(-c2cc(C3CCN(C(=O)OC(C)(C)C)CC3)[nH]n2)c1 | - | 15 | - | - | - | -
C#CCOC(=O)Nc1cnccc1C(F)(F)F | - | - | - | - | - | -
O=C(NCc1ccccn1)Nc1ccccc1F | 48.8 | 20.7 | - | - | - | -
COc1ccc(C(=O)N2CCCC(C(N)=O)C2)cc1S(=O)(=O)N1CCOCC1 (configuration not stated) | . | . | . | - | - | .
COC(=O)CCn1[nH]c(=O)c2ccccc2c1=O | - | - | - | - | - | -
CCN(CC)c1ccc(/C=C/C(=O)c2ccc(Br)cc2)cc1 | - | 14 | - | - | - | -
S=c1[nH]nc(-c2ccncc2)n1/N=C/C=C/c1ccccc1 | - | - | - | - | ? | -
CC1CCC2(CC1)NC(=O)N(Cc1cc(=O)n3ccsc3n1)C2=O (configuration not stated) | - | - | - | - | - | -
COc1ccc(OC)c(NC(=O)c2cc3cccc(OC)c3oc2=O)c1 | . | . | . | . | - | .
Cc1cc(C)n2nc(-c3ccc(F)cc3)cc2n1 | . | . | . | . | - | .
Cc1ccc2nc(N(CCCN(C)C)C(=O)c3ccco3)sc2c1 | - | - | -[11.5 µM] | - | - | .
O=C(c1ccccc1)c1ccc2nc[nH]c2c1 | - | - | - | - | - | -
SMILES | Shiga inhibitor | CHX counter | LmPK inh | SARS PLpro yeast | TbPYK inhibitor | NS1 inh
COc1cn(-c2ccccc2)nc1C(=O)Nc1ccc(C)cc1 | 56 | 36 | - | - | - | -
CCN(Cc1ccncc1)C(=O)c1cc(COc2ccc(F)cc2F)on1 | - | - | - | - | - | -
CC(=O)N1/C(=C/c2ccc(N(C)C)cc2)C(=O)c2ccccc21 | - | 21.6 | - | - | - | .
NS(=O)(=O)c1cc(C(=O)O)c(O)c2ccccc12 | . | . | . | . | . | -
COC(=O)c1c(NC(=O)C2C3CCC(O3)C2C(=O)O)sc2c1CCCCCC2 (configuration not stated) | - | - | - | - | - | -
NS(=O)(=O)c1cccc(NC(=O)CSc2nnc(-c3ccccc3F)n2C2CC2)c1 | - | - | - | - | - | -
Cc1c(N)nc([C@@H](CC(N)=O)NC[C@H](N)C(N)=O)nc1C(=O)N[C@H](C(=O)N[C@@H](C)[C@@H](O)[C@@H](C)C(=O)N[C@H](C(=O)NCCc1nc(-c2nc(C(=O)NCCCN[C@H](C)c3ccccc3)cs2)cs1)[C@H](C)O)[C@@H](O[C@H]1O[C@@H](CO)[C@H](O)[C@@H](O)[C@H]1O[C@H]1O[C@@H](CO)[C@@H](O)[C@H](OC(N)=O)[C@H]1O)c1cnc[nH]1 | . | . | . | . | - | .
CC1=NN(C(N)=S)C(=O)C1N=Nc1ccc(Cl)cc1Cl (configuration not stated) | 76.6 | 25.4 | - | - | - | -
N#Cc1ccc(/C=C(\C(=O)C(=O)O)c2ccc3ccccc3n2)cc1 | 74 | 57 | - | - | - | -

Screening results deposited in PubChem by National Center for Advancing Translational Sciences (NCATS).
